# Test results reported in PMC10726135, “HNF4α isoforms regulate the circadian balance between carbohydrate and lipid metabolism in the liver”.
# Over roughly 18,000 sequences, “log2 normalized intensity” has its median near 0.36; the highest 2% begin near 7.3. The entries come from a sample that favours the highest values as a whole.
# Target: T1, HNF4alpha8 (COS-7 nuclear extract) (Homo sapiens, UniProt P41235-5 1-452)
# T1 sequence: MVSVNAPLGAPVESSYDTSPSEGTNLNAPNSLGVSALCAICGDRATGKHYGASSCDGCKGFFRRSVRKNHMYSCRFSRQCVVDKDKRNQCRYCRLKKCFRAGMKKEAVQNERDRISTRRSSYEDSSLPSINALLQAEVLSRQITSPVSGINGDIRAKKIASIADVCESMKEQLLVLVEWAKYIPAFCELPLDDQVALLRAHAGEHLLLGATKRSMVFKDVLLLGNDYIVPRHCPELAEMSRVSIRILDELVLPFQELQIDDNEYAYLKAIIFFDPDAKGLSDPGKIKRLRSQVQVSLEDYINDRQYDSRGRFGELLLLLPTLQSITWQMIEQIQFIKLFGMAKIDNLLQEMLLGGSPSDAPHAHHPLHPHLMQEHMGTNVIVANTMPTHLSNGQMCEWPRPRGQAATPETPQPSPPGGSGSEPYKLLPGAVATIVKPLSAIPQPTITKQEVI
# Experiment: protein-binding microarray; COS-7 nuclear extract on double-stranded Agilent 4x180k PBM; binding buffer, salt, pH and temperature not given in the material; high values mean tight binding
# Settings: chain copies: 2; label: 3' end of strand 1 on the slide; dsDNA, one strand shown
# How it was run: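 Binding signal was defined as the normalized, background-corrected gProcessedSignal reported by Agilent software. It came from nuclear extracts of COS-7 cells transiently transfected with a human HNF4α isoform expression vector, applied to a custom Agilent SurePrint G3 4x180k array. That array held ~44,000 test sequences in quadruplicate as double-stranded ~60-nt oligonucleotides, and bound HNF4α was imaged at 2-µm resolution on an Agilent G2565CA scanner.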
row,Sequence,binding signal [log2 normalized intensity]
1,CCCGGACCAGGCCGGGTCACGTGGGTCCAGGCCTAGGGAGATTAGAGTATCGGTCGA,3.63
2,AGTGGTTTCAAGGTGACCCCACGGAGCTGCGCCTAGGGAGATTAGAGTATCGGTCGA,3
3,CGACCCCTCGAGGCAACCTTTGACCTGGTAGCCTAGGGAGATTAGAGTATCGGTCGA,8.16
4,AATTCCTTTCAAACTGTATTGCTCAATGTCGCCTAGGGAGATTAGAGTATCGGTCGA,0.181
5,TACAGAATTCTCATGGAGGACTTTGGCCTTGCCTAGGGAGATTAGAGTATCGGTCGA,7.81
6,ACCTTTGACCCTTCTCTGGGAGAAAGGGAGGCCTAGGGAGATTAGAGTATCGGTCGA,3.86
7,CCCTGCAATTTGATTTGTATGATCTTGGGTGCCTAGGGAGATTAGAGTATCGGTCGA,1.73
8,CTTTAGGACTTTGAACCTTGGGTCTGTAATGCCTAGGGAGATTAGAGTATCGGTCGA,6.82
9,GGAAAGAACAGGTCAAAGGTCAGTTTCTTTGCCTAGGGAGATTAGAGTATCGGTCGA,7.69
10,ACATTTTTATCCTTTTTTGAAGGTTAAAGTGCCTAGGGAGATTAGAGTATCGGTCGA,3
11,CTTGGGGTCAAAGTACATCCCCTAAAACATGCCTAGGGAGATTAGAGTATCGGTCGA,6.61
12,AGATCCATTGCATGTGCATTTCACAATAGGGCCTAGGGAGATTAGAGTATCGGTCGA,0.639
13,AGGCTGGGGCCCCATCGACCTTTGCTCCCGGCCTAGGGAGATTAGAGTATCGGTCGA,10.5
14,TGCCCTTTGCCTGGTGATCTTTGTTAGACCGCCTAGGGAGATTAGAGTATCGGTCGA,3.02
15,AACCTTCATCTCTCTTTGTTGACATCTGCTGCCTAGGGAGATTAGAGTATCGGTCGA,-0.0144
16,TCATTGATGAGTGACCTTTGACCTCAGAGAGCCTAGGGAGATTAGAGTATCGGTCGA,10.5
17,TAATTCTTCTTTGAAAGTTTGGTGGACTTTGCCTAGGGAGATTAGAGTATCGGTCGA,6.91
18,TGTCCTGTGATTAAGGTCAATGGGAAACTAGCCTAGGGAGATTAGAGTATCGGTCGA,1.05
19,AGCCTACCCACCCACACCTCCCCTTTGTTTGCCTAGGGAGATTAGAGTATCGGTCGA,3.22
20,TGATCCATTCTACCCCTGTGGTTGACCTTTGCCTAGGGAGATTAGAGTATCGGTCGA,8.51
21,TGTTTATCAGAGCAAAGTTCAATTTCCAACGCCTAGGGAGATTAGAGTATCGGTCGA,4.31

row,Sequence,binding signal [log2 normalized intensity]
1,TCACCTACTGACCTTTCTCCCTTTTCACAGGCCTAGGGAGATTAGAGTATCGGTCGA,3.5
2,TAGGGAAAATAGTGACCCTGTCTCTCAGTCGCCTAGGGAGATTAGAGTATCGGTCGA,1.62
3,CTGATGAATAGAAAGAGGTCAATGTACTTAGCCTAGGGAGATTAGAGTATCGGTCGA,2.94
4,GCATGGCTCAGTCCAAGTCCAAAGGTCTGAGCCTAGGGAGATTAGAGTATCGGTCGA,6.28
5,TTTATTAGGGGTCAGCAAAGAACTCCCCAGGCCTAGGGAGATTAGAGTATCGGTCGA,2.41
6,TGCACTTTGACCGCTCATTTGATCCTCACAGCCTAGGGAGATTAGAGTATCGGTCGA,4.61
7,TGAGCCATCCTGAACAAATGTACTGGATATGCCTAGGGAGATTAGAGTATCGGTCGA,-0.391
8,GTGACCTTTGCTCCAGTTCCCAATAAGTTGGCCTAGGGAGATTAGAGTATCGGTCGA,5.13
9,TCCTTCTTGCTTAGGATAGGGTCAGTCTTTGCCTAGGGAGATTAGAGTATCGGTCGA,2.48
10,CCCCTCCCCCAAGGCATGGGACCTTTGCCCGCCTAGGGAGATTAGAGTATCGGTCGA,7.34
11,GGTTCTTCCACGACTCCCCCGCTCACCCCTGCCTAGGGAGATTAGAGTATCGGTCGA,5.08
12,GTGGGTGCCAAACAAAAAGGGCAAAGGTCAGCCTAGGGAGATTAGAGTATCGGTCGA,8.84
13,AGCAGCATAAAGGACTTTCAACCCTGTGATGCCTAGGGAGATTAGAGTATCGGTCGA,3.89
14,TTGAACCTTGGGTCTGTAATCTCACAACTCGCCTAGGGAGATTAGAGTATCGGTCGA,1.98
15,CTGGTTGGAATTCCAGTGTTCACATCTGATGCCTAGGGAGATTAGAGTATCGGTCGA,1.09
16,TTGCCAGTTCCCATTTGCGCTGGTTTTATGGCCTAGGGAGATTAGAGTATCGGTCGA,1.65
17,CAGAAGCAATCACAAGGAATGCCCTTATCTGCCTAGGGAGATTAGAGTATCGGTCGA,2.11
18,GATAAGCGTATTTCAACCTTTGATCTATAAGCCTAGGGAGATTAGAGTATCGGTCGA,6.82
19,AACATGGACTTTGTTGTTTGCCTCTGAAAAGCCTAGGGAGATTAGAGTATCGGTCGA,2.8
20,TTTGGAGTTTGACCTGGAGCCAGGGCCTTTGCCTAGGGAGATTAGAGTATCGGTCGA,3.92
21,CTGTACACTTACAAGTGTACAAAGGTCACTGCCTAGGGAGATTAGAGTATCGGTCGA,8.53
